# PubChem BioAssay
# Several values for one entry are separate records, joined by “and”; a condition that tells them apart may be missing. Equal values may be shown once. Activity calls are given as the source filed them.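 Rule for the calls, unless noted: active = compounds whose cell count with miR-34 switched on is under 0.7 times the count with it off; inactive = the rest.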
# Columns and labels:
# [1] = sensitizers of A549 cells to miR-34 induction, primary screen, imaging, A549 dox-inducible miR-34, nuclei and caspase counts (AID 1347080); details: A549 miR-34 inducible, Hoechst nuclei count, 48 h
# [2] = survival rescue of mitochondrial mutant cells in low glucose, primary screen, MELAS cybrids, Rieske KO mouse fibroblasts, CellTiter-Glo (AID 1508586;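 active = mean z-score across replicates of 1.96 or higher in either the MELAS or the Rieske mutant cell line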;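 note: z relative to plate mean and SD of compound and empty wells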)
# [3] = target: NAD(+) hydrolase SARM1 (Homo sapiens) (UniProt Q6SZW1); assay: SARM1 TIR NADase inhibitors, cell lysate, NAD-Glo luminescence (AID 1508614;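 active = compound whose remaining NAD level is above about 45 nM, limit read from the data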;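 note: higher remaining NAD means stronger inhibition of SARM1 NADase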); details: SAM-TIR HEK293T lysate NADase, at 1 µM, stronger effect = higher value
# NAD(+) hydrolase SARM1 (Homo sapiens), sequence (Q6SZW1 whole entry, looked up, the tested form may be a part): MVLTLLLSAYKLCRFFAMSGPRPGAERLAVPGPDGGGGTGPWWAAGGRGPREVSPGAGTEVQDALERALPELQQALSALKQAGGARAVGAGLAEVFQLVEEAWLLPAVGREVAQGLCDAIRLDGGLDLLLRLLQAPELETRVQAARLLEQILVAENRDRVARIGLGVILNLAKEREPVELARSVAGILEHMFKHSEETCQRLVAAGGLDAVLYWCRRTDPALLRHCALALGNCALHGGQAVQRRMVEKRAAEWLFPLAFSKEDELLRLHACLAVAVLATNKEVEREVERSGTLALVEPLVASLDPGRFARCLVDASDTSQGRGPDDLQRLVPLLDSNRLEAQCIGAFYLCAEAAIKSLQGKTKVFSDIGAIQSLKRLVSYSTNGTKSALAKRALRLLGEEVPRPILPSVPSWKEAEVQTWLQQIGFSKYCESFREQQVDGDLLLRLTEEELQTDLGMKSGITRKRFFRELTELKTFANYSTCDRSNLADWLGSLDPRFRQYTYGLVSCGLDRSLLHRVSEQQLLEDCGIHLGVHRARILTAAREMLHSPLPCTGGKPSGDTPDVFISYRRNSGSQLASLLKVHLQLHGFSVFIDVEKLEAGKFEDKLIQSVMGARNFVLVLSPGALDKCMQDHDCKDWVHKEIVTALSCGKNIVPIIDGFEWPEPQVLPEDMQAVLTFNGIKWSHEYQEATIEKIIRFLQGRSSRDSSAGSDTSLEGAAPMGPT
# [4] = target: Mitogen-activated protein kinase 7 (Homo sapiens) (UniProt Q13164); assay: ERK5 transactivation activators in reporter cells, primary screen, cell-based, HTS (AID 1508626;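 active = luciferase signal above three times the same-plate solvent-only control wells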;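 note: luciferase driven by Gal4-ERK5 fusion binding five Gal4 sites before minimal TATA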); details: HeLa Gal4-ERK5 transactivation, 18 h, at 5 µM, stronger effect = higher value
# Mitogen-activated protein kinase 7 (Homo sapiens), sequence (Q13164 whole entry, looked up, the tested form may be a part): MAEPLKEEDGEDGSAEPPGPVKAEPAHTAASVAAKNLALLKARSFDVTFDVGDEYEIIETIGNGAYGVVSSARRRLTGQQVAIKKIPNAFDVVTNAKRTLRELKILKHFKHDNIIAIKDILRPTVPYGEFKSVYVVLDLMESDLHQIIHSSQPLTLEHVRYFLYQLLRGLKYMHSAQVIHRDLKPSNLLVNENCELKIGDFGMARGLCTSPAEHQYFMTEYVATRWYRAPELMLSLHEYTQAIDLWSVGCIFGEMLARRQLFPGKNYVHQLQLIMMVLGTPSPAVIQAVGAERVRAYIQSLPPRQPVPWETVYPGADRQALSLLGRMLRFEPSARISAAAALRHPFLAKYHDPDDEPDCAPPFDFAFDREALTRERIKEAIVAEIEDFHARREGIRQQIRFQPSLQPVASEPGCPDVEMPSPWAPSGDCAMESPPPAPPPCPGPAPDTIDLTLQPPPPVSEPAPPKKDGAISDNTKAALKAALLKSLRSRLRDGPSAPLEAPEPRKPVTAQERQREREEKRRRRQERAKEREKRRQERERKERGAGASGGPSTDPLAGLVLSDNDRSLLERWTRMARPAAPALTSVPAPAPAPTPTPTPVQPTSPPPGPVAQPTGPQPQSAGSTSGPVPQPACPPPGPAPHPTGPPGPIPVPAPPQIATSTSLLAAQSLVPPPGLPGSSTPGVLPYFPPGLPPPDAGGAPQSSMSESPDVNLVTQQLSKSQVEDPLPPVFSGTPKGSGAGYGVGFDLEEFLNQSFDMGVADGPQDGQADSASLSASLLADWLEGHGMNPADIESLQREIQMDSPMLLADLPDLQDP
# [5] = viability rescue of complex I mutant cybrids, primary screen, cell-based, galactose medium, ATP luminescence (AID 1645843;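 active = z-score of at least 1.8 in each of two replicates, scored against plate mean and spread of sample wells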;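 note: positive z means more ATP and so rescue of galactose-driven cybrid death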); details: complex I mutant cybrid cells, 72 h, stronger effect = higher value
# [6] = stronger effect = lower value, cell number ratio, induced over uninduced
# [7] = measured here: relative caspase fold change +Dox/-Dox
# [8] = measured here: total cells with miR-34 induction, stronger effect = lower value
# [9] = measured here: total cells without miR-34 induction
# [10] = MELAS cybrid survival, CellTiter-Glo 48 h, stronger effect = higher value
# [11] = Rieske KO mouse fibroblast survival, CellTiter-Glo 72 h
SMILES,"fold change [1, 6]","fold change [1, 7]","cell count [1, 8]","cell count [1, 9]","z-score [2, 10]","z-score [2, 11]",remaining NAD [3],luciferase signal [4],z-score [5]
CCCCCCCCNC(C)C(O)c1ccc(SC(C)C)cc1 (stereo not given),0.989 (inactive) and 0.828 (inactive),0.711 and 5.68,4220 and 5020,4270 and 6060,-2.11,11.2,10 nM (inactive),60 AU (inactive),
O=C1c2c(O)cccc2Cc2cccc(O)c21,0.891 (inactive),1.8,11600,13000,0.308 (inactive),0.465,10 nM (inactive),180 AU (inactive),
COc1ccc(NS(=O)(=O)c2ccc(N)cc2)nn1,0.86 (inactive) and 0.96 (inactive) and 0.867 (inactive),1.18 and 0.826 and 3.5,7560 and 8690 and 11000,8780 and 9050 and 12700,-0.236 (inactive) and -0.537 (inactive),-0.178 and -1.12,10 nM (inactive),28 AU (inactive),
CCn1cc(C(=O)O)c(=O)c2cnc(N3CCCC3)nc21,0.925 (inactive),1.02,8260,8920,-0.0207 (inactive),-0.983,10 nM (inactive),80 AU (inactive),
Nc1cc(-c2ccncc2)c[nH]c1=O,0.97 (inactive) and 0.958 (inactive),0.721 and 1.08,9670 and 8610,9980 and 8980,-0.926 (inactive),-1.08,10 nM (inactive),104 AU (inactive),
CCC(=O)c1c(O)cc(O)cc1O,0.895 (inactive),0.888,7860,8770,-0.229 (inactive),-0.146,10 nM (inactive),60 AU (inactive),
CC(=O)Nc1ccccc1,0.942 (inactive) and 0.865 (inactive),0.456 and 3.01,7610 and 11100,8080 and 12800,-0.316 (inactive),-0.0672,10 nM (inactive),60 AU (inactive),
Cc1cc(=O)n(-c2ccccc2)n1C,0.939 (inactive) and 0.859 (inactive) and 0.88 (inactive),0.938 and 0.796 and 1.12,8700 and 7960 and 10700,9270 and 12100,-0.258 (inactive) and 0.556 (inactive),-0.2 and -0.0597,10 nM (inactive),116 AU (inactive),
CC(C(=O)O)c1ccc2c(c1)[nH]c1ccc(Cl)cc12 (stereo not given),0.887 (inactive) and 0.921 (inactive),0.75 and 3.71,8310 and 12000,9370 and 13100,-0.267 (inactive) and -0.0777 (inactive),-0.169 and 0.447,10 nM (inactive),16 AU (inactive),
CC1=C(C(=O)O)N2C(=O)[C@@H](NC(=O)[C@H](N)c3ccc(O)cc3)[C@H]2SC1,0.85 (inactive),1.87,8500,10000,0.444 (inactive),0.13,10 nM (inactive),108 AU (inactive),
Cc1cc(-c2ccccc2)nnc1NCCN1CCOCC1,0.881 (inactive) and 0.888 (inactive),0.934 and 3.7,8700 and 11800,9870 and 13300,0.442 (inactive),0.39,10 nM (inactive),48 AU (inactive),
CC1(C)OC(=O)NC1=O,0.858 (inactive) and 0.827 (inactive),1.35 and 1.46,8730 and 10500,10200 and 12700,-0.0486 (inactive),-0.442,10 nM (inactive),64 AU (inactive),
CC(C)(Oc1ccc(Cl)cc1)C(=O)O,0.908 (inactive) and 0.929 (inactive) and 0.927 (inactive),1.01 and 0.543 and 0.953,9250 and 7700 and 8560,10200 and 8280 and 9240,-0.232 (inactive) and -0.856 (inactive),-0.207 and -0.151,10 nM (inactive),72 AU (inactive),0.98 (inactive)
CC(C)N=C(N)/N=C(\N)Nc1ccc(Cl)cc1,0.874 (inactive) and 0.829 (inactive),0.463 and 3.03,7740 and 10800,8860 and 13000,-1.19 (inactive),0.61,10 nM (inactive),84 AU (inactive),
C=CCSCC1Nc2cc(Cl)c(S(N)(=O)=O)cc2S(=O)(=O)N1 (stereo not given),0.925 (inactive) and 0.942 (inactive),0.973 and 1.58,8690 and 12000,9400 and 12700,-0.333 (inactive),-0.472,10 nM (inactive),40 AU (inactive),
Nc1nccs1,0.923 (inactive),0.616,7980,8650,-0.119 (inactive),-0.205,10 nM (inactive),40 AU (inactive),
CC(=O)Oc1cccc2c1C(=O)c1c(OC(C)=O)cc(C(=O)O)cc1C2=O,0.904 (inactive),2.1,8090,8950,-0.263 (inactive) and -0.828 (inactive),-0.165 and -1.06,10 nM (inactive),44 AU (inactive),
CCCCOc1ccc(OCCCN2CCOCC2)cc1,0.766 (inactive) and 0.863 (inactive) and 0.924 (inactive),1.42 and 1.47 and 3.29,7600 and 7830 and 11600,9930 and 9070 and 12500,-0.0227 (inactive) and 0.258 (inactive),-0.168 and -0.646,10 nM (inactive),36 AU (inactive),

SMILES,"fold change [1, 6]","fold change [1, 7]","cell count [1, 8]","cell count [1, 9]","z-score [2, 10]","z-score [2, 11]",remaining NAD [3],luciferase signal [4],z-score [5]
C[C@]12CCC(=O)C=C1C=C[C@@H]1[C@@H]2CC[C@@]2(C)[C@H]1CC[C@@]21CCC(=O)O1,0.826 (inactive),1.19,8530,10300,-0.57 (inactive) and -0.163 (inactive),-0.749 and -0.289,10 nM (inactive),40 AU (inactive),-0.645 (inactive)
O=C(O)CCNC(=O)c1ccccc1,0.9 (inactive),0.686,8280,9200,-0.217 (inactive),-0.148,10 nM (inactive),20 AU (inactive),
CCN(CC)CCNC(=O)COc1ccc(OC)cc1,0.859 (inactive) and 0.867 (inactive),1.24 and 3.74,9000 and 11100,10500 and 12800,0.396 (inactive),-0.0981,10 nM (inactive),72 AU (inactive),
O=C1c2ccccc2C(=O)C1c1ccccc1,0.851 (inactive) and 1.01 (inactive) and 0.873 (inactive),1.04 and 0.811 and 1.49,8760 and 1750 and 10200,10300 and 1740 and 11700,-0.152 (inactive) and 0.54 (inactive),-0.0639 and -0.0998,10 nM (inactive),52 AU (inactive),
Nc1ccc(S(=O)(=O)Nc2ccc(Cl)nn2)cc1,0.789 (inactive) and 0.924 (inactive),1.6 and 3.43,7930 and 11400,10000 and 12300,0.0891 (inactive),0.0567,10 nM (inactive),168 AU (inactive),
CCOc1ccc(NC(C)=O)cc1,0.886 (inactive) and 0.916 (inactive),1.49 and 0.787 and 3.07,9560 and 7800 and 11500,10800 and 8520 and 12600,-0.475 (inactive) and -0.0201 (inactive),-0.108 and 0.061,10 nM (inactive),68 AU (inactive),
CC(=O)OC/C=C(C)/C=C/C=C(C)/C=C/C1=C(C)CCCC1(C)C,0.9 (inactive),1.05,10300,11500,-0.677 (inactive),-0.15,10 nM (inactive),96 AU (inactive),-0.205 (inactive)
Cn1c([N+](=O)[O-])cnc1COC(N)=O,0.949 (inactive) and 0.998 (inactive) and 0.92 (inactive),0.814 and 0.524 and 4.33,9230 and 8250 and 11400,9730 and 8270 and 12400,-0.153 (inactive) and -0.082 (inactive),-0.129 and 0.703,10 nM (inactive),108 AU (inactive),
CN1CCN(C(c2ccccc2)c2ccccc2)CC1,0.854 (inactive) and 1.14 (inactive) and 0.917 (inactive),1.3 and 0.825 and 1.5,8120 and 9280 and 11100,9500 and 8140 and 12100,-0.157 (inactive) and 0.0064 (inactive),-0.181 and 0.467,10 nM (inactive),124 AU (inactive),
CCOC(=O)OC(C)OC(=O)[C@@H]1N2C(=O)[C@@H](NC(=O)[C@H](N)c3ccccc3)[C@H]2SC1(C)C (stereo not given in full),0.838 (inactive),1.63,8230,9820,0.0142 (inactive),-0.106,10 nM (inactive),76 AU (inactive),
CC(Cc1cccc(C(F)(F)F)c1)NCCOC(=O)c1ccccc1 (stereo not given),0.816 (inactive),1.56,8560,10500,0.63 (inactive),0.0603,10 nM (inactive),84 AU (inactive),
O=C(O)CCC(=O)c1ccc(-c2ccccc2)cc1,0.889 (inactive) and 0.912 (inactive) and 0.859 (inactive),0.334 and 2.8 and 1.54,8550 and 11300 and 9420,9620 and 12400 and 11000,0.38 (inactive) and 0.679 (inactive),0.124 and 0.414,10 nM (inactive),68 AU (inactive),0.975 (inactive)
NC(N)=NCCN1CCCCCCC1,0.903 (inactive) and 0.92 (inactive),1.86 and 0.829,8660 and 10700,9590 and 11600,-0.808 (inactive),0.402,10 nM (inactive),32 AU (inactive),
Oc1c(Cl)cc(Cl)c(Cl)c1Cc1c(O)c(Cl)cc(Cl)c1Cl,1.05 (inactive) and 0.85 (inactive),2.17 and 2.72,2100 and 2440,2010 and 2860,-0.483 (inactive),0.0864,10 nM (inactive),28 AU (inactive),-1.5 (inactive)
CCOC(=O)NNc1nncc2ccccc12,0.882 (inactive),0.778,8120,9200,-0.647 (inactive),-0.171,10 nM (inactive),36 AU (inactive),
O=c1cc[nH]c(=S)[nH]1,0.917 (inactive),0.54,7500,8180,-0.297 (inactive),-0.0433,10 nM (inactive),100 AU (inactive),
CCCCCCCCCCCCCCCCOP(=O)([O-])OCC[N+](C)(C)C,1 (inactive) and 0.955 (inactive),0.961 and 1.28,5900 and 10200,5890 and 10700,-0.744 (inactive),-0.431,10 nM (inactive),132 AU (inactive),-0.3 (inactive)
CC1(C)S[C@@H]2[C@H](NC(=O)[C@H](N)c3ccccc3)C(=O)N2[C@H]1C(=O)O,0.937 (inactive) and 0.929 (inactive) and 0.871 (inactive),0.845 and 0.857 and 1.14,8790 and 10800 and 9210,9380 and 11700 and 10600,0.56 (inactive) and 0.538 (inactive),-0.285 and -0.0992,10 nM (inactive),44 AU (inactive),0.415 (inactive)
